Screens from PubChem.
Sampled rows, rich in hits. Any-hit rate of the full collection: about 1.3%.
Gli-Sufu antag = antagonists of Gli-Sufu signaling | 340,000 compounds, 0.74% hits | inhibition, % at 5 µM | Sufu-KO-LIGHT fibroblasts, Gli luciferase reporter luminescence | AID 588413;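 active = inhibition above about 55%, limit read from the data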;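 note: 0% = DMSO-treated cells and 100% = wells with medium but no cells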
NCOA3 inh = human NCOA3 inhibition; 360,000 compounds, 0.17% hits; Q9Y6Q9; inhibition, % at 3.6 µM; HEK293 GAL4-SRC3 luciferase reporter, luminescence;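 active = inhibition above a per-campaign cutoff, the mean of all compounds plus 3 SD, cut at about 60% in these data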;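 note: 0% = DMSO-treated cells and 100% = gossypol-treated cells at 36 µM; higher means less SRC3-driven luciferase light from the GAL4 reporter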
COUP-TFII inh = blocks human COUP-TFII nuclear receptor. HEK293T NGFI-A luciferase reporter, luminescence. inhibition, % at 8.6 µM. 370,000 compounds, 0.7% hits. AID 686940;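 active = inhibition above a per-plate cutoff, mean inhibition of test wells between control levels plus 3 SD, cut at about 38% in these data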;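 note: cells cotransfected with COUP-TFII expression vector driving the NGFI-A reporter; 0% = median of COUP-TF2 test wells and 100% = reporter-only cells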
Target sequence (P24468 whole entry, looked up): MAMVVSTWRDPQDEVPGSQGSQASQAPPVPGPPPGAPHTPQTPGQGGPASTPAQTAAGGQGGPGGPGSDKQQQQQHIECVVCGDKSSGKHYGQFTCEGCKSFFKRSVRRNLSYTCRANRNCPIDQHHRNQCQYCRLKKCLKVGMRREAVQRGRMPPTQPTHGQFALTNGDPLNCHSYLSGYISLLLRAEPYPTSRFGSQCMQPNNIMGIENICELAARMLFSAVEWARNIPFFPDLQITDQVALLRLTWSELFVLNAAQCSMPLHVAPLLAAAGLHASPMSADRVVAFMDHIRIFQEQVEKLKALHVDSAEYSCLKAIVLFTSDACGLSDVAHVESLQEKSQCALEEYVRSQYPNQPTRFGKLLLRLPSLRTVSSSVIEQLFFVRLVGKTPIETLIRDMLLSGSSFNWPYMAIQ
NCOA2 inhibitor = human SRC2 (NCOA2) inhibition; inhibition, % at 9 µM; 370,000 compounds, 0.17% hits; Q15596; AID 651957; HEK293 GAL4-SRC2 luciferase reporter, luminescence;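 active = inhibition above the mean inhibition of all tested compounds plus 3 SD, set per campaign, cut at about 52% in these data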;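 note: 0% = DMSO treated cells and 100% = cells given Gossypol at 36 µM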
SRC1 inh = inhibits human SRC1 coactivator; 360,000 compounds, 0.12% hits; AID 588354; HEK293 GAL4-SRC1 luciferase reporter, luminescence; inhibition, % at 3.6 µM;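 active = inhibition above the campaign mean plus 3 SD, with each screening campaign given its own cutoff, cut at about 60% in these data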;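 note: 0% = DMSO treated cells and 100% = gossypol at 36 µM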
LRH-1 inv ag = suppresses constitutive activity of human LRH-1; HEK293T StAR-luciferase reporter, LRH-1 transfected, 24 h; inhibition, % at 3.6 µM; 360,000 compounds, 0.13% hits; AID 602396;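 active = inhibition above the mean inhibition of all tested compounds plus 3 SD, cut at about 73% in these data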;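 note: 0% = DMSO wells and 100% = reporter-only cells lacking LRH-1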
Gli-Sufu confirm = Gli-SUFU antagonism confirmation, single concentration. shares compounds with Gli-Sufu antag. inhibition, % at 5 µM. AID 602428. 2,500 compounds, 40% hits. Sufu-KO-LIGHT cells, Gli luciferase reporter, luminescence;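 active = mean inhibition at 5 µM reaching about 45%, limit read from the data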;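 note: plate controls were DMSO-treated cells for no effect and wells lacking cells for full effect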
SufuKO cytotox = counter-screen for Gli-SUFU antagonists: cytotoxicity. cytotoxicity, % at 5 µM. AID 651994. 2,500 compounds, 32% hits. Sufu-KO-LIGHT cells cytotoxicity, ATP luminescence. shares compounds with Gli-Sufu antag;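 active = mean cytotoxicity at 5 µM above about 25%, limit read from the data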;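 note: cells exposed to compound overnight for roughly 16 to 18 hours; plate controls were DMSO wells with cells for no effect and medium without cells for full effect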
Wnt3a cs = inhibits Wnt3a reporter, counter-screen for Gli-SUFU antagonists | Wnt-LIGHT cells, Wnt3a-driven luciferase reporter, luminescence | shares compounds with Gli-Sufu antag | 2,500 compounds, 20% hits | inhibition, % at 6.25 µM | AID 651995;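 active = mean inhibition above about 25%, limit read from the data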
* hit, by the source's call; . = no result shown.

SMILES	Gli-Sufu antag	NCOA3 inh	COUP-TFII inh	NCOA2 inhibitor	SRC1 inh	LRH-1 inv ag	others
CC(C)(C)C1CCC(OC(=O)C[N+]2(C)CCCC2)CC1 (centres undefined)	25	-11	-6	-23	-5	-13
CCOC(=O)C1(Cc2cccc(OC)c2)CCN(C/C=C/c2ccc(OC)cc2)CC1	53	20	19	24	11	19	Gli-Sufu confirm=38;SufuKO cytotox=28*;Wnt3a cs=-38
COc1ccc(C(=O)C2CCCN(Cc3cnc(N4CCOCC4)s3)C2)cc1F (centres undefined)	4	14	18	20	18	3
CCc1cccc2c(C(=O)COC(=O)c3nn(C)c(=O)c4ccccc34)c[nH]c12	99*	-29	7	-21	1	-20	Gli-Sufu confirm=30;SufuKO cytotox=6;Wnt3a cs=-86
COc1ccc(OC)c(/C=C2\SC(N3CCCC(C)C3)=NC2=O)c1 (centres undefined)	64*	7	20	-46	-1	-11	Gli-Sufu confirm=14;SufuKO cytotox=12;Wnt3a cs=-22
CCCCn1c(SCc2c(C)noc2C)nc2cc(S(N)(=O)=O)ccc21	51	19	-66	-72	-5	35	Gli-Sufu confirm=62*;SufuKO cytotox=1;Wnt3a cs=-13
Cc1cc(C)n2nc(SCc3cccc(S(=O)(=O)N(C)C)c3)nc2n1	14	6	11	3	7	5
COc1ccc(NC(=O)Nc2ccccc2C(=O)N2CCCC2)cc1OC	.	.	-13	-9	.	.
COc1ccc(CN2CN3Cc4ccccc4C3CS2(=O)=O)cc1 (centres undefined)	.	.	4	-7	.	.
COc1ccc(-c2cc(C(=O)N3CCCCCC3)c3ccccc3n2)cc1OC	.	8	0	19	2	-39
CN(CCOC(=O)c1cccs1)C1CN(Cc2cn(Cc3ccccc3Cl)nn2)S(=O)(=O)C1 (centres undefined)	.	.	-9	-11	.	.
O=C(Sc1cccc2cccnc12)c1ccccc1Br	.	-104	30	-59	-221	64
Cn1cnnc1SCc1ccc(C(=O)N=Nc2c(O)n(Cc3ccc(Cl)cc3)c3ccccc23)cc1	52	-3	34	-12	2	4	Gli-Sufu confirm=22;SufuKO cytotox=6;Wnt3a cs=-5
Cc1ccc(S(=O)(=O)N(C)C)cc1NC(=S)NC(C)CCC(C)C (centres undefined)	56*	7	4	-4	13	-12	Gli-Sufu confirm=20;SufuKO cytotox=20;Wnt3a cs=-64
CCCc1cc(=O)oc2cc(C)cc(OCC(=O)N3CCC(C(=O)O)CC3)c12	55	25	10	2	-11	12	Gli-Sufu confirm=19;SufuKO cytotox=-3;Wnt3a cs=12
COc1cccc(CN(C)CC2CCCN(CCc3ccccc3C)C2)c1 (centres undefined)	61*	12	-4	-8	1	-1	Gli-Sufu confirm=18;SufuKO cytotox=3;Wnt3a cs=-17
COc1ccc(OC)c(C(=O)NC(CC(N)=O)c2ccc(NCCN3CCOCC3)c([N+](=O)[O-])c2)c1 (centres undefined)	94*	0	8	4	2	6	Gli-Sufu confirm=11;SufuKO cytotox=9;Wnt3a cs=-23
COc1ccc(C2C3=C(CC(C)(C)CC3=O)Nc3c2c(=O)n(C)c(=O)n3C)cc1OC (centres undefined)	58*	6	6	16	5	0	Gli-Sufu confirm=13;SufuKO cytotox=29*;Wnt3a cs=11
N#Cc1c(F)cccc1NCc1cccnc1	-10	-10	-11	-12	-24	0
CC1CCN(C(=S)Nc2ccc(F)cc2)CC1	64*	24	4	-7	15	14	Gli-Sufu confirm=15;SufuKO cytotox=22;Wnt3a cs=-9
CON(c1nc(Cl)nc(N(C)C)n1)S(=O)(=O)c1ccccc1Cl	88*	-10	9	13	-4	0	Gli-Sufu confirm=27;SufuKO cytotox=5;Wnt3a cs=-9
CCC(C)OC(=O)C[N+](C)(C)CCOC1CC2CCC1(C)C2(C)C (centres undefined)	73*	24	11	-22	26	18	Gli-Sufu confirm=71*;SufuKO cytotox=36*;Wnt3a cs=9
COC(=O)c1ccc2c(c1)C(NC(C)=O)CCc1cc(OC)c(OC)c(OC)c1-2 (centres undefined)	65*	11	-79	18	-17	26	Gli-Sufu confirm=60*;SufuKO cytotox=57*;Wnt3a cs=14
Cc1ccc(C(=O)NC(=S)Nc2ccccc2N2CCOCC2)cc1C	89*	-12	.	.	5	-8	Gli-Sufu confirm=23;SufuKO cytotox=14;Wnt3a cs=-37
